# Bioassay records from PubChem.
# TDP1 cell CPT: qHTS for Inhibitors of human tyrosyl-DNA phosphodiesterase 1 (TDP1): qHTS in cells in presence of CPT | Potency, µM (highest dose often 46.2 µM), for inactives: at the top dose activity change, negative = growth inhibition, hits mostly inhibitors | AID 686979, 2013 | 420,000 compounds, 12% hits | chicken DT40 Tdp1-/-;hTDP1 cells + 20 nM CPT, ATP luminescence, 48 h; further: on the % scale 0 is the no-effect control and ±100 the full control effect; nearly all actives have a fitted effect of over 55% in size
#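 Chicken DT40 Tdp1-/- cells stably complemented with human TDP1 were seeded at 400 cells/well in medium containing 20 nM camptothecin, exposed to pin-transferred compounds, and grown at 37 °C for at least 48 hr. Viability was read as ATP luminescence.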
# TDP1 block: qHTS Assay for Inhibitors of Tyrosyl-DNA Phosphodiesterase (TDP1); Tyrosyl-DNA phosphodiesterase 1 (Homo sapiens), Q9NUW8; recombinant TDP1, AlphaScreen DNA substrate cleavage; Potency, µM (series often up to 130 µM), inactives show at the highest dose activity change, negative = inhibition, usual class: inhibitors; 350,000 compounds, 0.28% hits; AID 485290, 2010; further: on the % scale 0 is the no-effect control and ±100 the full control effect; nearly all actives have a fitted effect of over 40% in size
#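 Steps: enzyme plus compound, 15 min RT; add biotin/phosphotyrosine-FITC oligonucleotide (15 nM final), react 5 min; add donor/acceptor beads (10 ug/ml final), 10 min; read AlphaScreen. Tdp1 at 1 nM final.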
# DT40 TDP1 no CPT: qHTS for Inhibitors of human tyrosyl-DNA phosphodiesterase 1 (TDP1): qHTS in cells in absence of CPT; DT40 Tdp1-/- hTDP1 cells, no CPT, ATP luminescence, 48 h; 420,000 compounds, 15% hits; Potency, µM (titrated, usually from 46.2 µM), for the others: at the top dose activity change, negative = growth inhibition, usual class: inhibitors; further: on the % scale 0 is the no-effect control and ±100 the full control effect; nearly all actives have a fitted effect of over 55% in size
#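 A cellular qHTS used chicken DT40 cells lacking endogenous Tdp1 but carrying stably transfected human TDP1. Compounds were applied without camptothecin, and cell growth kinetics were judged by ATP-dependent luminescence after ≥48 hr.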
# ClpP mod: qHTS Assay for Activators of ClpP. purified B. subtilis ClpP, FRET peptide cleavage, 20 min. ATP-dependent Clp protease proteolytic subunit (Bacillus subtilis (strain 168)), P80244. AID 651965, 2013. 340,000 compounds, 1.9% hits. Potency, µM (doses to about 57.5 µM), inactives show at the top dose activity change, negative = active; active means well fitted falling curve with a large enough effect; inconclusive means small, poorly fitted or top-dose-only effect; inactive means no such curve, though single readings can be large or run the other way; further: the source files actives as falling curves though it sought activators and does not explain the sign; nearly all actives have a fitted effect of over 65% in size
# Target sequence (P80244 whole entry, looked up): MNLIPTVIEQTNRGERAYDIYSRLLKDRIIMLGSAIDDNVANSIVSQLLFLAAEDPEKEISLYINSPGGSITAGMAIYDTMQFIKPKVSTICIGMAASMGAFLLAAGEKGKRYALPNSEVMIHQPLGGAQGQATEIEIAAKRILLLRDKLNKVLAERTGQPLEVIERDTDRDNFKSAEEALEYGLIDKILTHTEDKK
#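 Purified B. subtilis ClpP, 10 microg/mL final in Tris/HCl pH8 with KCl, BSA, glycerol and Tween-20, cleaved an Abz/nitrotyrosine-quenched decapeptide. Fluorescence (ex 320, em 430) was read at 0 and 20 min at room temperature. Delta was normalized to 5.8 microM ADEP and DMSO/no-enzyme controls.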
# The depositor's hits bear a star; ? = inconclusive; . = not tested or not shown; [ ] = dose if it differs, or a comment. A selection: hits, their analogues and other compounds. The true share with any hit is near 17%. Unless noted, the call rests on the fitted dose curve; in most records, active means well fitted curve in the direction sought with a large enough effect; inconclusive means small, poorly fitted or top-dose-only effect, or another doubt; inactive means no such curve, though single readings can be large; an effect the other way counts as inactive or inconclusive. Potency means the concentration at half of the fitted maximal effect.
SMILES,TDP1 cell CPT,TDP1 block,DT40 TDP1 no CPT,ClpP mod
O=C(NCC1CCCO1)C1CCCN(Cc2cnn(-c3ccccc3)c2-n2cccc2)C1 (stereo not given),-15.7%,-2.3%,?,-0.1%
O=C(NC(NC(=S)Nc1ccc(Cl)cc1Cl)C(Cl)(Cl)Cl)c1cccc([N+](=O)[O-])c1 (stereo not given),7.31µM*,7.8%,5.8µM*,-0.2%
O=C(NCCn1cccn1)C1CCC(=O)N(CCc2ccc(Cl)cc2)C1 (stereo not given),-11.2%,0.7%,27.7%,2.9%
CC(C)N1CCc2c(sc(NC(=O)CCc3ccccc3)c2C(N)=O)C1,-2.3%,5.8%,-6.8%,-15.4%
COc1cccc(-c2nc(CCl)cs2)c1OC,2.31µM*,8.3%,6.51µM*,-3.5%
O=C1NC(c2ccccc2O)Nc2ccccc21 (stereo not given),-18.8%,.,-16.5%,3.7%
CC(C)C[C@@H](CN1CCCC1CN1C(=S)NC[C@@H]1Cc1ccc(O)cc1)N1C[C@H](Cc2ccc(O)cc2)N(CCc2ccccc2)C1=S (stereo not given in full),13µM*,.,7.31µM*,-4.5%
COCCN(C(=O)COC(=O)Cc1cccc2ccccc12)c1c(N)n(Cc2ccccc2)c(=O)[nH]c1=O,-2.9%,0.9%,-17.3%,-16.8%
CC1(C(=O)NCC2CCCCC2)CCN1CCc1ccccc1 (stereo not given),?,.,?,0.1%
CCOc1cc2c(cc1OCC)C(CC(=O)OC)N(C(=O)Nc1cc(OC)ccc1OC)CC2 (stereo not given),20.6µM*,8.8%,14.6µM*,-23.3%
CC(C)(C)OC(=O)N(CCc1ccccc1)Cc1cccc(OCc2cccc(NC(=O)/C=C/c3ccccc3)c2)c1,?,.,?,-21.1%
COC(=O)CCC(C)C1CCC2C3C(OC(C)=O)CC4CC(O)CCC4(C)C3CC(O)C12C (stereo not given),?,.,16.4µM*,1.0%
CC(C)(C)OC(=O)C[C@H]1C/C=C\C[C@@H](CC(=O)N(CCO)Cc2ccccc2)C(=O)N2CCC[C@H]2COC1=O,18.4µM*,2.8%,?,1.0%
CCn1c(=O)c2sccc2n(CC(=O)NCCC2=CCCCC2)c1=O,2.0%,2.2%,-20.0%,.
COC(=O)c1cccc(NC(=S)NCCC2=CCCCC2)c1,11.6µM*,4.8%,10.3µM*,-1.8%
Cc1nc([N+](=O)[O-])c(Br)n1Cc1ccc(Cl)c(Cl)c1,5.17µM*,0.0%,2.59µM*,0.3%
Cc1cccc(NC(=O)Cc2coc3ccc4ccccc4c23)n1,10.3µM*,7.8%,16.4µM*,-5.8%
COc1cc(C#N)ccc1OCC(=O)Nc1cccc(S(=O)(=O)N(C)c2ccccc2)c1,11.6µM*,.,18.4µM*,0.0%
CCCCN(Cc1ccccc1)S(=O)(=O)c1ccc2c(c1)CC(C)N2C(=O)CC (stereo not given),23.1µM*,-7.0%,?,-3.4%
CC(=C(CCOC(=O)C(C)C)SSC(CCOC(=O)C(C)C)=C(C)N(C=O)Cc1cnc(C)nc1N)N(C=O)Cc1cnc(C)nc1N,-19.8%,.,-19.6%,.
COc1ccc(-c2nc(CN3CCN(c4cc(C)nc(C)c4)CC3)c(C)o2)c2ccccc12,-104.4%,2.8%,?,.
CCc1nc(N)c(C#N)c(-c2ccncc2)c1C,-22.7%,1.9%,5.8%,?
CCOC(=O)c1csc(-c2ccc(OC)c(OC)c2)n1,23.4%,2.9%,6.3%,.
O=C(CSc1ncnc2c1cnn2CCc1ccccc1)Nc1cccc(C(F)(F)F)c1,?,-1.6%,23.1µM*,-2.1%
Clc1cccc(-n2ncc3c(N4CCCCCC4)ncnc32)c1,-22.5%,-10.4%,-14.0%,0.1%
SMILES,TDP1 cell CPT,TDP1 block,DT40 TDP1 no CPT,ClpP mod
C[S+](C)CCC(N)C(=O)O (stereo not given),14.5%,.,-21.6%,.
CCOC(=O)c1cc2sccc2n1CC(=O)N1c2ccccc2CC1C (stereo not given),18.4µM*,-4.2%,20.6µM*,-3.2%
O=C(CCC(=O)N1CCN(c2ccccc2F)CC1)N1CCN(c2ccc(F)cc2)CC1,?,2.4%,16.4µM*,-1.0%
CC(Oc1ccccc1)C(=O)Nc1nc(-c2ccncc2)cs1 (stereo not given),?,0.8%,-11.4%,-0.3%
COc1cccc(C2CC(c3ccccc3)Nc3ncnn32)c1 (stereo not given),-5.7%,-9.1%,-27.4%,0.9%
COC(=O)c1c(-c2cccnc2)csc1NC(=O)c1ccc2c(c1)OCO2,?,1.1%[56.1 µM],23.1µM*,?
CC1CCN(c2oc(/C=C/c3ccc(F)cc3)nc2C#N)CC1,?,-7.0%,14.6µM*,4.1%
O=C(N/N=C(\c1ccccc1)c1ccccn1)c1ccccc1Cl,?,3.2%,?,8.91µM*
COc1ccc(NC(=O)c2ccco2)cc1NC(=O)c1cccc(OC(C)C)c1,?,10.4%,11.6µM*,-0.7%
O=C(Nc1ccc(Br)cc1)c1ccc(F)c(S(=O)(=O)N2CCc3ccccc32)c1,23.1µM*,0.0%,20.6µM*,-19.6%
O=c1[nH]c(COc2ccc(Br)cc2Cl)nc2ccccc12,20.6µM*,5.5%,?,-0.4%
Brc1cccc[n+]1Cc1ccc(C[n+]2ccccc2Br)cc1,3.4%,.,-7.9%,-2.8%
CCN(CC)S(=O)(=O)c1cccc(NC(=O)COc2ncnc3sccc23)c1,?,-1.2%,16.4µM*,.
CCOc1cc(Cl)c(S(=O)(=O)n2ccnc2)cc1Cl,-0.7%,3.2%,-8.7%,0.4%
O=C(CNc1ccccc1F)Nc1cc(S(=O)(=O)N2CCCCC2)ccc1Cl,-29.6%,0.9%,-27.2%,0.4%
COC(=O)[C@]12CCCCC=C1N(CCc1ccc(OC)c(OC)c1)C(=O)[C@H](CC(=O)NCCCCc1ccccc1)C2,20.6µM*,.,16.4µM*,-0.3%
CC(C)CCNC(=O)c1cccc(Nc2nc3ccccc3n3nnnc23)c1,20.6µM*,0.0%,18.4µM*,3.8%
CCOC(=O)C1=C(C)NC(=O)CC1c1cc(OC)c(OC)cc1Br (stereo not given),20.3%,-3.6%,-8.0%,.
COc1ccc(CCNC(=O)CCCNC(=O)Cn2cnc3sc(C)c(C)c3c2=O)cc1OC,-23.6%,-2.5%,11.6%,0.0%
COc1ccc(-c2n[nH]c(=S)n2-c2ccc(C)cc2)cc1,?,7.5%,?,-14.4%
COC(=O)c1ccc(C(NC(=O)OCc2ccccc2)/C(F)=C/[C@@H](C)C(=O)NCc2cc(C)on2)cc1 (stereo not given in full),.,3.9%,.,.
COc1cc2c(cc1NC(=O)CSc1nccn1C)oc1ccccc12,?,0.0%,18.4µM*,-7.8%
COc1ccc(-n2c(-c3ccc(C(C)(C)C)cc3)n[nH]c2=S)c(OC)c1,16.4µM*,.,23.1µM*,?
COC(=O)c1c(C)n(-c2ccccc2)c2ccc(O)cc12,?,5.9%,?,-10.4%
O=C(NC1CC1)C1=NOC(CNc2ncc(C(F)(F)F)cc2Cl)C1 (stereo not given),-0.2%,6.0%,-11.5%,1.0%
